Test [1] has as its target Nuclear receptor coactivator 3 (Homo sapiens) (UniProt Q9Y6Q9). Briefly: SRC3 coactivator transcriptional activity inhibitors, confirmation, cell-based, luminescence, quadruplicate (AID 588792;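 active = mean inhibition over 43.08%, the solvent-only control mean plus 3 SD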;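 note: 0% = DMSO treated cells and 100% = gossypol at 36 µM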). To be noted: HEK293 GAL4-SRC3 luciferase reporter, at 3.6 µM, stronger effect = higher value. A general note: A reporter such as luciferase makes a cellular process visible.
The test system of test [2] is transactivating tegument protein VP16 (Human herpesvirus 1), Gal4-VP16 luciferase reporter. Briefly: VP16 transactivation inhibitors, counter-screen for SRC3 inhibitor project, cell-based, luminescence, high throughput (AID 588794; in the data active = inhibition above about 30%). The following applies: mammalian cells, VP16-driven luciferase reporter luminescence; at 3.6 µM; stronger effect = higher value. (In general: The purpose of a counterscreen is to sort out artefacts and off-target activity.)

In test [3] the target is Nuclear receptor coactivator 1 (Homo sapiens) (UniProt Q15788). Put plainly: SRC1 coactivator transcriptional activity inhibitors, confirmation, cell-based, luminescence, quadruplicate (AID 588820;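 active = mean inhibition above 46.68%, the untreated control wells mean plus 3 SD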;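 note: 0% = DMSO wells and 100% = gossypol 36 µM treated wells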). The following applies: HEK293 GAL4-SRC1 luciferase reporter, at 3.6 µM, stronger effect = higher value.
Test [4] can be described thus: VP16 transactivation inhibitors, counter-screen for SRC1 inhibitor project, cell-based, luminescence, high throughput (AID 588824). To be noted: cell-based VP16 transactivation luciferase luminescence; at 3.6 µM; stronger effect = higher value.
The nature of test [5]: StAR promoter reporter inhibitors, counter-screen for LRH-1 inverse agonist project, cell-based, luminescence, high throughput (AID 651611; in the data active = inhibition above about 28%). To be noted: StAR promoter luciferase reporter counterscreen, at 3.6 µM, stronger effect = higher value.
For test [6], the target named is Nuclear receptor subfamily 5 group A member 2 (Homo sapiens) (UniProt O00482). Put plainly: LRH-1 (NR5A2) inverse agonists, retest, confirmation, cell-based, luminescence (AID 651613; in the data active = inhibition above about 42%;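 note: HEK293T cells co-transfected with LRH-1 and StAR promoter luciferase reporter; 0% = vehicle wells and 100% = parental cells lacking receptor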). To be noted: cell-based LRH-1 luciferase reporter, inverse agonism; at 3.6 µM; stronger effect = higher value.
Test [7] deals with Steroidogenic factor 1 (Homo sapiens) (UniProt Q13285). Briefly: SF1 (NR5A1) inverse agonists, counter-screen for LRH-1 inverse agonist project, cell-based, luminescence, high throughput (AID 651614; in the data active = inhibition above about 44%;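 note: cells cotransfected with StAR promoter reporter and SF1 expression vector; 0% = vehicle on cells with receptor and 100% = vehicle on cells lacking receptor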). To be noted: cell-based SF1 luciferase reporter, at 3.6 µM, stronger effect = higher value.
Test [8] in a line: VP16 transactivation reporter inhibitors, counter-screen for LRH-1 inverse agonist project, cell-based, luminescence, high throughput (AID 651615; in the data active = inhibition above about 33%). The following applies: Gal4-VP16 luciferase reporter cells, at 3.6 µM, stronger effect = higher value.
Test [9] relates to transactivating tegument protein VP16 (Human herpesvirus 1). Briefly: VP16 transactivation reporter inhibitors, counter-screen for SRC2 inhibitor project, cell-based, luminescence, single concentration (AID 652007; in the data active = inhibition above about 36%). The following applies: cell-based VP16 transactivation luciferase reporter, at 8.9 µM, stronger effect = higher value.
Test [10] has as its target Nuclear receptor coactivator 2 (Homo sapiens) (UniProt Q15596). Put plainly: SRC2 coactivator transcriptional activity inhibitors, confirmation, cell-based, luminescence, HEK293, triplicate (AID 652008;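 active = mean inhibition above 46.5%, the solvent-only control mean plus 3 SD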;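 note: 0% = DMSO-treated cells and 100% = Gossypol at 36 µM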). The following applies: HEK293 GAL4-SRC2 luciferase reporter, at 8.9 µM, stronger effect = higher value.

This passage reports inhibition results from PubChem BioAssay.

Structures are written as SMILES. Values without a mark were called inactive. The source made the active and inactive calls. Cut-off read from the data, not from the text of the source, unless noted: active = inhibition above about 25%; inactive = the rest.

Chain of Nuclear receptor coactivator 2 (Homo sapiens) (Q15596 whole entry, looked up, the tested form may be a part): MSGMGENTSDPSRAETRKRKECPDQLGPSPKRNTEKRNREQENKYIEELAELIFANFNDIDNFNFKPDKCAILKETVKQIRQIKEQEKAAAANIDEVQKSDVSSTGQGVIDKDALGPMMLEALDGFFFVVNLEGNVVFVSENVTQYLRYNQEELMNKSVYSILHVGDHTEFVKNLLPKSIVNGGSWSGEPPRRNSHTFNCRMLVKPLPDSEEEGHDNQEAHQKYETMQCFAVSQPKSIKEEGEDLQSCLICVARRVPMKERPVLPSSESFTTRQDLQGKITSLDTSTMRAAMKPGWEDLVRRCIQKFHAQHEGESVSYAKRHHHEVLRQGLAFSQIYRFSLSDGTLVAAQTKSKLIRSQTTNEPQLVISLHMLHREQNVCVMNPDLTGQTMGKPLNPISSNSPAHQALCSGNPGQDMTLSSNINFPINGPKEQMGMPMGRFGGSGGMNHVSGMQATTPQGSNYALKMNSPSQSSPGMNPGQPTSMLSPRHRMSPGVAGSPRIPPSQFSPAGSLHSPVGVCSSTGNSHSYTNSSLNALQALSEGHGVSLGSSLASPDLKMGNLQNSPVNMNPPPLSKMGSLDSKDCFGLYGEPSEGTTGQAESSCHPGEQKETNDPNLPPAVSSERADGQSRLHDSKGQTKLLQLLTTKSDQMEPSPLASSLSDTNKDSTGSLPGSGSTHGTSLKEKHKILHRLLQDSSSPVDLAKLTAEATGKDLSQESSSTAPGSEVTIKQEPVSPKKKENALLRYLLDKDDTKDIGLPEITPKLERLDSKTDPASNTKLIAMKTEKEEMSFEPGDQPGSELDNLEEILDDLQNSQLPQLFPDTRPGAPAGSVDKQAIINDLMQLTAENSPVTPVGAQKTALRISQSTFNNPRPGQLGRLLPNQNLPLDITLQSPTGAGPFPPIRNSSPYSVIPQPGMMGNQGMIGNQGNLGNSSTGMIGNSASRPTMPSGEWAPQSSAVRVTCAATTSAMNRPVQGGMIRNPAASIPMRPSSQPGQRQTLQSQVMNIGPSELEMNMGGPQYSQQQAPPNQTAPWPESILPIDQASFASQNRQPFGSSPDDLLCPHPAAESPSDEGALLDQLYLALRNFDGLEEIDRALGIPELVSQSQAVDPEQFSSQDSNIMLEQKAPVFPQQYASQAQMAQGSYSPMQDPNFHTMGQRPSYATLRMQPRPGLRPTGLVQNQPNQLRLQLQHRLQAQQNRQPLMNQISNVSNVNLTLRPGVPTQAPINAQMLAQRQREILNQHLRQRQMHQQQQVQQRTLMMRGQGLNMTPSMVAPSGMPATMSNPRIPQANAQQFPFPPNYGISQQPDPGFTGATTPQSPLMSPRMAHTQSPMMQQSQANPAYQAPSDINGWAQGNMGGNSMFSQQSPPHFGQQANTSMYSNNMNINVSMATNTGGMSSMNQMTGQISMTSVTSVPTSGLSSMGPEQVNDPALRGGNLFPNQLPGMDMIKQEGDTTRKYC
Chain of Steroidogenic factor 1 (Homo sapiens) (Q13285 whole entry, looked up, the tested form may be a part): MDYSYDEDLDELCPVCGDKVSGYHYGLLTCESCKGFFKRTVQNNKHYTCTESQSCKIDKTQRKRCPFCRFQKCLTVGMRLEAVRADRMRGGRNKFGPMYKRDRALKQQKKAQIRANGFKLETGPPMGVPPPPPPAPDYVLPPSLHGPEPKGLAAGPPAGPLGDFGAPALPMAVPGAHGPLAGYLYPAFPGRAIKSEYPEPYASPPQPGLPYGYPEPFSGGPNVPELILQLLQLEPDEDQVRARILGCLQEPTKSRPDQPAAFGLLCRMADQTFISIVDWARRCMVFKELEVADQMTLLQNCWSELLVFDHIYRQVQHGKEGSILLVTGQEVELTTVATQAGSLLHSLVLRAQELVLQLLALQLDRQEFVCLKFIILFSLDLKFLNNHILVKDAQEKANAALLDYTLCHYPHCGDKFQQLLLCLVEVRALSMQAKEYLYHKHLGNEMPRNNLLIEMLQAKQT
Chain of Nuclear receptor coactivator 3 (Homo sapiens) (Q9Y6Q9 whole entry, looked up, the tested form may be a part): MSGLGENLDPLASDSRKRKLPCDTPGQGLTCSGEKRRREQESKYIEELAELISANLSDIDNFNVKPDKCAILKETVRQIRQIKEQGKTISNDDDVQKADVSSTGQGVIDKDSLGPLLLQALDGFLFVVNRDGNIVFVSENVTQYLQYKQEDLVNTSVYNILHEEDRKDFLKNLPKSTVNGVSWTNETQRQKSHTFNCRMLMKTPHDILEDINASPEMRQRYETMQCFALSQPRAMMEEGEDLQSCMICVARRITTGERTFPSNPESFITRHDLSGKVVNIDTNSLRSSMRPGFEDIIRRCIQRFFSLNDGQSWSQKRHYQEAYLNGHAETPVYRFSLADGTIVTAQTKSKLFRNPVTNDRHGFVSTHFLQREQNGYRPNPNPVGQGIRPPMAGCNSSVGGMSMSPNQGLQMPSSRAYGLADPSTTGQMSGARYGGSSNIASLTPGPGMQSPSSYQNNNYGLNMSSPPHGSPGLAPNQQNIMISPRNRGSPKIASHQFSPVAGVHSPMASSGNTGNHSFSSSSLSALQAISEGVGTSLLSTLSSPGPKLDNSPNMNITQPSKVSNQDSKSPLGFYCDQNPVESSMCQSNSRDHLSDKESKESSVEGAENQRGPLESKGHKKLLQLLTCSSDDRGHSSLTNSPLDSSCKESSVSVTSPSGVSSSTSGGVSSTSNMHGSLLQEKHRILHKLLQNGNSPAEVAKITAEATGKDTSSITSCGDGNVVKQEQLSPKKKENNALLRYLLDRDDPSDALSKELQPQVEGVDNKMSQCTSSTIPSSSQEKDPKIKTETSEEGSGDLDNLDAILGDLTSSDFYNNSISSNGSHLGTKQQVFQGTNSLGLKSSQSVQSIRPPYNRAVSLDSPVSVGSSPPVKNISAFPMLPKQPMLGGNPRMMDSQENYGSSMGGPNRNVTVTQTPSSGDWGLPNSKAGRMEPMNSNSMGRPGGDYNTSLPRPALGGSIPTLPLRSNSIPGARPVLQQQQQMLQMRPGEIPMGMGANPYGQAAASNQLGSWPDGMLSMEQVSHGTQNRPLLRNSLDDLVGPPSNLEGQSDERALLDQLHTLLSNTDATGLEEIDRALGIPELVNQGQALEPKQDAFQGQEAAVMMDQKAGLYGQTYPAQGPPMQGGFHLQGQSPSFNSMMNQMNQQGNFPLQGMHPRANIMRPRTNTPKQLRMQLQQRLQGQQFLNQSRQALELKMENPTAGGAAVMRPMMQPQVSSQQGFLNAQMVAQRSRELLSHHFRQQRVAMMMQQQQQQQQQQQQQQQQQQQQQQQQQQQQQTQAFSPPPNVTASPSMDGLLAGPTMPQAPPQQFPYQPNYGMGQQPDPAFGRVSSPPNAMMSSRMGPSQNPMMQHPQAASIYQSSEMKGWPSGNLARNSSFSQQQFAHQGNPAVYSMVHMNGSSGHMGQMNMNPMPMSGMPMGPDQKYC
Chain of Nuclear receptor coactivator 1 (Homo sapiens) (Q15788 whole entry, looked up, the tested form may be a part): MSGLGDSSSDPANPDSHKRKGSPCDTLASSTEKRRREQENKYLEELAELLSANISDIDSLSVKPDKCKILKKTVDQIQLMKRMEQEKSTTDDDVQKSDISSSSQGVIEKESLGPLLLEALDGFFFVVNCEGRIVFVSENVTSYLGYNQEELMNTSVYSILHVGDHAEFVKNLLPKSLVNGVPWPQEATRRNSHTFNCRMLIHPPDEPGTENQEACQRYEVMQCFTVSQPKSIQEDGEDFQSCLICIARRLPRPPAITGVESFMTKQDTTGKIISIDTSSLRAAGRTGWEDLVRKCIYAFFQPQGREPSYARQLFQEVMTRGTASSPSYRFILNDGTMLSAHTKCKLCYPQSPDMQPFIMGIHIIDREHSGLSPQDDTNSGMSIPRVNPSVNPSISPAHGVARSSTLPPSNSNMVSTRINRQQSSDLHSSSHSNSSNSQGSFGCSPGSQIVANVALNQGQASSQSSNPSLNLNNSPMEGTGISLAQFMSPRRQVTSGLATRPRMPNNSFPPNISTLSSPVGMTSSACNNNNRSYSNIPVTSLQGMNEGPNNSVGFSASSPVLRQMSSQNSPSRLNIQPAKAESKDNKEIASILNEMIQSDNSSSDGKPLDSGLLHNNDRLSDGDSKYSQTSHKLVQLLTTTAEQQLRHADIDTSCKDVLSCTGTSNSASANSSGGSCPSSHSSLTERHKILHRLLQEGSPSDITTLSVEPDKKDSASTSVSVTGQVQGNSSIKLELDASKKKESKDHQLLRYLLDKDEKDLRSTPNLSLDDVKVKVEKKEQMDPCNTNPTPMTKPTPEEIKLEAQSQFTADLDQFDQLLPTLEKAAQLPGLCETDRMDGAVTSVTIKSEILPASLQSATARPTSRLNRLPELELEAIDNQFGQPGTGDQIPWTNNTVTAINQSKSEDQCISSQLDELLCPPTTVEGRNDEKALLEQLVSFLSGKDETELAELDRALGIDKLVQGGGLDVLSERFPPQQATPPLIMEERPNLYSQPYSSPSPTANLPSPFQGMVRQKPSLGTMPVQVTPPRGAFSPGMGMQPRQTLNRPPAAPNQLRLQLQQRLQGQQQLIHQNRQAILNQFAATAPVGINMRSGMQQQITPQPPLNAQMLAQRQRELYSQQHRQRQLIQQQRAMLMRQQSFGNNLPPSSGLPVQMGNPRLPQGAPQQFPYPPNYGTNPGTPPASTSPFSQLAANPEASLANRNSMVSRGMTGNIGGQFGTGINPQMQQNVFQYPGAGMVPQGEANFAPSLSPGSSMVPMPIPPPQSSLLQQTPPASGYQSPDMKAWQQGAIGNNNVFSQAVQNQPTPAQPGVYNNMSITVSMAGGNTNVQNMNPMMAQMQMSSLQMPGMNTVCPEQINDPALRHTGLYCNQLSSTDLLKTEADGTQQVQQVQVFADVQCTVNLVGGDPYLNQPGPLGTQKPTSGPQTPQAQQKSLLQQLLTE

The term inhibition denotes the relative decrease from the control value, in per cent. In the case of `COc1ccc(CNC(=O)c2cccc3c(-c4cccc(C(N)=O)c4)coc23)cc1OC`, the inhibition in [1] was 30.4%; in test [2] it was 52% (active); in test [3], 3.09%; in test [4] it was 50.2% (active); in [5], 62.9% (active); in test [6], 69.7% (active). The inhibition was 68.7% (active) in [7], 73.6% (active) in test [8], 34.4% in test [9] and 37.8% in test [10].
As to `Cc1cc(C(=O)Nc2ccc(Cl)cc2)c(C)n1-c1ccccc1`, the inhibition is 74.9% (active) in test [1]; 69.7% (active) in test [2]; 60.1% (active) in test [3]; 50.3% (active) in [4]; 70% (active) in test [5]; 38% in test [6]. The inhibition in test [7] is 71.7% (active); in test [8], 55.4% (active); in [9], 82.5% (active); in test [10], 85.7% (active).
`OCC1OC(n2ccc3c(NO)ncnc32)C(O)C1O` (stereo not given): the inhibition in test [1] is 93.2% (active); in test [2] it was 88.2% (active); in test [3], 48.2% (active); in test [4], 87.4% (active); in test [5] it was 93.5% (active); in [6] it was 108% (active). The inhibition in [7] was 97% (active); in test [8] it was 96% (active); in test [9], 53.9% (active); in test [10], 51.5% (active).
Take `COc1ccc([C@@]23Oc4cc(OC)cc(OC)c4[C@]2(O)[C@H](O)[C@H](C(=O)N(C)C)[C@H]3c2ccccc2)cc1`: the inhibition in [1] was 95.7% (active); in test [2], 93.7% (active); in test [3], 85.6% (active); in [4] it was 92.9% (active); in test [5], 97.6% (active); in [6] it was 111% (active). In addition, the inhibition in test [7] was 99.3% (active); in [8], 98.2% (active); in [9], 56.2% (active); in test [10] it was 68.6% (active).
On to `O=C(CSCC(=O)Nc1ccccc1)N/N=C/c1c(O)ccc2ccccc12`, for which the inhibition in [1] was 49.3% (active); in test [2], 30.7% (active); in [3], 45.4%; in [4], 33.4% (active); in test [5] it was 86% (active); in test [6], 102% (active). The inhibition was 91.5% (active) in test [7], 82.9% (active) in test [8], -14.6% in [9] and 21.6% in test [10].
For the molecule `Cc1cc(C(=O)CSc2nnc3ccccn23)c(C)n1-c1ccccc1`, the inhibition in test [1] is 20.3%; in [2], 15.4%; in test [3], -49.2%; in [4] it was -25.1%; in test [5], 23.4%; in test [6], -38.6%. The inhibition in test [7] was 6.01%; in [8] it was -26.3%; in [9] it was 34.8%; in [10] it was 60.7% (active).
For the molecule `CC(C)(C)c1ccc(C(=O)O/N=C(\N)c2ccccn2)cc1`, the inhibition is 85.4% (active) in test [1]; 77.2% (active) in [2]; 64.9% (active) in [3]; 67.5% (active) in test [4]; 61.1% (active) in [5]; 45.8% (active) in test [6]. For the same molecule, the inhibition in test [7] is 58.5% (active); in test [8], 62.5% (active); in test [9], 83.1% (active); in [10], 94.4% (active).
For `O=c1cnnc(N/N=C/c2ccccn2)[nH]1`, the inhibition is 81.9% (active) in [1]; 68.9% (active) in [2]; 76% (active) in test [3]; 54.8% (active) in test [4]; 87.7% (active) in [5]; 103% (active) in test [6]. For the same molecule, the inhibition in test [7] is 83.3% (active); in [8], 65.3% (active); in test [9] it was -24.3%; in test [10], 26.5%.
As for `Cc1ccc(C#N)c(SCc2nnc(-c3ccc(Cl)cc3)o2)n1`, the inhibition in test [1] is 67.8% (active); in test [2], 54.9% (active); in test [3] it was 30.4%; in test [4], 28.1% (active); in test [5], 30.7% (active); in test [6], -14.8%. Moreover, the inhibition in [7] is 21.1%; in test [8], 7.27%; in [9], 59.4% (active); in test [10] it was 85.4% (active).
As to `Cc1cc(C(=O)CSc2nc3ccccc3[nH]2)c(C)n1CC1CCCO1` (stereo not given), the inhibition in test [1] is 5.02%; in [2] it was 30.5% (active); in test [3] it was -86.8%; in test [4], -6.65%; in test [5], -34.6%; in [6], -80.8%. In addition, the inhibition was -1.87% in test [7], 32.9% (active) in test [8], 31.5% in [9] and 50.9% (active) in test [10].
For `CCOc1cc(CNc2ccc3c(c2)OCCO3)cc(Br)c1OC`, the inhibition in test [1] is 50.5% (active); in test [2] it was 29.5% (active); in [3], -15.9%; in [4], -7.96%; in test [5] it was 39.5% (active); in test [6] it was -55.6%. Moreover, the inhibition in [7] is 23.8%; in test [8], -1.87%; in test [9], 1.28%; in [10] it was 48.8% (active).
As for `Cc1ccc(C(=O)Nc2sc(C)c(-c3ccccc3)c2C(N)=O)cc1[N+](=O)[O-]`, the inhibition in test [1] was 64% (active); in [2], 50% (active); in test [3], 29.8%; in test [4], 22.4%; in [5] it was 47.7% (active); in [6], -41.3%. For the same molecule, the inhibition in test [7] was 38.9%; in test [8] it was 10.9%; in test [9] it was 71.9% (active); in test [10] it was 74.1% (active).
Consider `Cc1c(C)c2ccc(OCC(=O)Nc3ccccn3)c(C)c2oc1=O`, for which the inhibition in test [1] is 78.5% (active); in test [2], 72.3% (active); in test [3] it was 50.1% (active); in test [4], 59.6% (active); in test [5], 67.5% (active); in test [6] it was 68.8% (active). The inhibition in [7] is 76.4% (active); in test [8], 69.7% (active); in [9], 81.3% (active); in test [10] it was 90.3% (active).
For `COc1cccc(/C=N/NC(=O)c2c(-c3ccccc3)noc2C)c1O`, the inhibition in [1] is 38.4%; in test [2] it was 37.1% (active); in test [3], 24.8%; in test [4], 34.6% (active); in test [5], 68.8% (active); in test [6], 52.1% (active). Moreover, the inhibition is 64.6% (active) in test [7], 67.5% (active) in [8], 2.72% in test [9] and 33.1% in [10].
For `O=C(CCCN1C(=O)S/C(=C\c2ccccc2)C1=O)NNC(=O)c1ccccc1O`, the inhibition in test [1] is 66% (active); in test [2], 58.7% (active); in test [3], 54.6% (active); in test [4] it was 53.3% (active); in test [5] it was 54.9% (active); in test [6] it was 64% (active). In addition, the inhibition was 53.8% (active) in test [7], 63.8% (active) in test [8], 89.2% (active) in [9] and 92.8% (active) in test [10].
